Sampled rows, rich in hits. Any-hit rate of the full collection: about 2.9%.
ZTA counter: ZTA (EBV) inhibition in EBNA-1 counter-screen | ZTA-DNA binding, fluorescence polarization | hit rate 0.15% among 320,000 | AID 2234 | inhibition, % at 11 µM; in the data active means inhibition above about 33%
Target sequence (P03206 whole entry, looked up): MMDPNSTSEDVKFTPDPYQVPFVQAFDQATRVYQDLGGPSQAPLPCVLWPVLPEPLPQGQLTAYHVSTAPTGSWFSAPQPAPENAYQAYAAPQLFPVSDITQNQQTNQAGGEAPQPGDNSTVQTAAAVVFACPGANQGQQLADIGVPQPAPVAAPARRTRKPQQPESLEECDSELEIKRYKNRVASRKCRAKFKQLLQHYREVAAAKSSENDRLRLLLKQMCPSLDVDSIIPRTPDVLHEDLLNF
PAFAH1B2 inh: PAFAH1B2 enzyme inhibitors, primary screen, biochemical, fluorescence polarization, human. inhibition, % at 3.39 µM. recombinant PAFAH1B2, FP-rhodamine activity probe. hit rate 1.2% among 340,000;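 active means inhibition above the mean of all tested compounds plus 3 SD, cut at about 24% in these data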;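 further: 0% = enzyme with DMSO and 100% = wells lacking PAFAH1B2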
Target sequence (P68402 whole entry, looked up): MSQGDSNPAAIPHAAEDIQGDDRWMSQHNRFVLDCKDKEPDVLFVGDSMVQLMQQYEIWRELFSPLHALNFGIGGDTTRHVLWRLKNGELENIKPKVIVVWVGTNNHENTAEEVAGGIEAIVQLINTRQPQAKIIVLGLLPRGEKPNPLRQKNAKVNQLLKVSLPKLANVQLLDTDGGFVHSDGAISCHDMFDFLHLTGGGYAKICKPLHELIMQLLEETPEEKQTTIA
PAFAH1B3 FP inh: PAFAH1B3 enzyme inhibitors, primary screen, biochemical, fluorescence polarization, human; Platelet-activating factor acetylhydrolase IB subunit alpha1 (Homo sapiens), Q15102; recombinant PAFAH1B3, FP-rhodamine probe; inhibition, % at 3.39 µM; hit rate 0.28% among 340,000;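 active means inhibition above the screen-wide average of all tested compounds plus 3 SD, cut at about 25% in these data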;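 further: 0% = enzyme with DMSO only and 100% = wells lacking PAFAH1B3 protein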
EBNA-1 inhibitor: EBNA-1 DNA-binding inhibitors, primary screen, biochemical, fluorescence polarization; inhibition, % at 14.8 µM; hit rate 0.34% among 300,000; AID 1950, 2009; in the data active means inhibition above about 28%
rCAG RNA binder: binders of r(CAG) RNA repeats, primary screen, biochemical, fluorescence | r(CAG) RNA repeat, TO-PRO-1 dye displacement fluorescence | inhibition, % at 3 µM | hit rate 1.3% among 370,000 | AID 651821, 2012;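 active means inhibition above the plate cutoff, the mean of all test compounds on that plate plus 3 SD, cut at about 35% in these data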;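 further: 0% = DMSO alone and 100% = 100 µM mitoxantrone as full dye displacement; higher means more dye released from RNA so lower well fluorescence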
PAFAH2 inh: PAFAH2 enzyme inhibitors, primary screen, biochemical, fluorescence polarization, human | AID 492956, 2010 | inhibition, % at 3.39 µM | recombinant PAFAH2, FP-rhodamine activity probe | Platelet-activating factor acetylhydrolase 2, cytoplasmic (Homo sapiens), Q99487 | hit rate 0.99% among 340,000;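 active means inhibition above the mean over all tested compounds plus 3 SD, cut at about 30% in these data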;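 further: inhibitors block probe labeling of enzyme so polarization drops; 0% = enzyme with DMSO and 100% = wells lacking PAFAH2 protein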
* = called active by the depositor; · = no result shown; ! = not confirmed by another sample.

SMILES	ZTA counter	PAFAH1B2 inh	PAFAH1B3 FP inh	EBNA-1 inhibitor	rCAG RNA binder	PAFAH2 inh
CC(NC(=O)COC(=O)C12CC3CC(CC(Br)(C3)C1)C2)c1ccccc1 (stereo unspecified)	·	40.5*	1.9	·	-1.5	13.5
CN(C)c1ccc(NC(=O)N2CCOCC2)cc1	61.7*	3.3	-7.0	49.8*	-1.1	-1.9
Cc1c(C)c2c(OCC(=O)NCC(O)c3ccccc3)cc3c(c2oc1=O)CCC(C)(C)O3 (stereo unspecified)	-11.3	9.4	7.9	0.4	-1.2	70.1*
Cc1nc2c(C(=O)NCc3ccc4c(c3)OCO4)c[nH]n2c(=O)c1Cl	5.5	4.0	12.9	-14.1	55.1*	7.0
Cc1cccc(N2C(S)=C(C#N)C(=O)NC2c2cccs2)c1 (stereo unspecified)	0.8	29.9*	6.6	-8.2	2.5	3.0
COc1ccc(NC(=O)COC(=O)c2ccc(O)cc2)c([N+](=O)[O-])c1	2.7	-0.2	6.1	6.1	1.1	49.3*
CN(CCS(=O)(=O)c1ccc(Cl)cc1)Cc1cccnc1	3.2	7.4	1.5	-4.0	0.9	7.4
CCCCCCCCN1C(=O)[C@@H](CC(=O)NCc2ccc(C)o2)C[C@@]2(C(=O)OC)C1=C[C@H](C(C)C)O[C@@H]2C1CC1	·	·	·	·	1.7	·
CCc1cc(=O)oc2c3c(cc(OCC(=O)NCCCn4ccnc4)c12)OC(C)(C)CC3	-4.7	-1.3	4.5	-0.7	-5.1	39.5*
C=CC[C@H](CC(=O)NCCO)C(=O)N[C@H](COC(=O)[C@@H](CC=C)Cc1ccc(F)cc1)c1ccccc1	·	25.0*	5.6	·	-4.5	-1.3
CC(=NCc1cccc(Cl)c1)c1nc(-c2ccco2)oc1O	-2.4	3.8	1.6	1.2	-4.5	7.3
O=C(O)c1ccc(S(=O)(=O)c2ccc3c(c2)C(=O)N(NC(=O)c2ccc(O)cc2)C3=O)cc1	-3.8	3.8	4.4	-7.9	0.8	2.1
O=C(c1ccc2c(=O)n(Cc3ccccc3)c(=S)[nH]c2c1)N1CCCC1	-14.6	26.4*	6.3	3.2	2.8	6.9
CNC(=O)C(=O)Nc1nc(C23CC4CC(CC(C4)C2)C3)cs1	-3.2	25.8*	10.2	-16.2	-1.7	4.7
CCOC(=O)Cc1csc(NC(=O)c2sc3nc4ccc(CC)cc4cc3c2N)n1	22.1	0.1	-0.5	7.0	44.2*	-5.5
O=C(COC(=O)CC1CCCC1)Nc1cc2c(cc1Cl)C(=O)c1ccccc1C2=O	8.5	2.1	-2.8	-2.3	8.7	10.1
CN(C)c1cccc(/C=C2\CC3(OC(=O)c4ccccc4)CCCN2C3)c1 (stereo unspecified)	·	·	·	·	4.7	·
O=C(O)c1ccc(NS(=O)(=O)c2cccc(S(=O)(=O)c3ccc(Cl)c(Cl)c3)c2)cc1	6.2	9.2	-1.6	6.2	·	73.0*
O/N=C1/C2C3C(Br)C4C5CC(C1C53)C24 (stereo unspecified)	6.9	29.4*	10.0	11.3	-1.3	5.1
CCNC(=O)N(C)[C@H]1C[C@H]2c3[nH]c4c(-c5ccccc5)cccc4c3CCN2C(=O)[C@H]1[C@H](C)O	·	·	·	·	3.6	·
CCOC(=O)c1c(-c2ccccc2)csc1/N=C/C1C(=O)CCCC1=O	-2.4	15.6	5.1	-0.1	-0.8	-8.2
Cc1cc(F)ccc1C(=O)N1CCC(Oc2cccnc2)CC1	·	·	·	·	-1.3	·
N=c1c(S(=O)(=O)c2ccc(Cl)cc2)cc2c(=O)n3ccccc3nc2n1CCN1CCOCC1	6.8	36.9*	2.4	11.9	17.1	7.2
COC(=O)c1cc2c(c3c4cc(F)ccc4n(S(=O)(=O)c4ccccc4)c13)C(=O)N(Cc1ccc(N(C)C)cc1)C2	·	·	·	·	12.1	·
CC(C)(C)[C@H]1COC(=O)[C@@H](Cc2ccc(F)cc2)C/C=C\C[C@@H](CC(=O)N[C@H](CO)Cc2ccccc2)C(=O)N1	·	66.2*	-6.5	·	-7.5	-5.1
CCOC(=O)c1c(CC(C)C)csc1NC=O	-10.7	7.3	6.8	4.4	-2.7	1.9
Cc1cc2c(cc1S(=O)(=O)NCCc1ccccc1)NC(=O)CO2	6.8	29.4*	7.6	8.5	-2.0	7.3
CC(C)(C)[C@H]1COC(=O)[C@@H](Cc2ccc(F)cc2)C/C=C\C[C@@H](CC(=O)N[C@@H](CO)Cc2ccccc2)C(=O)N1	·	33.8*	-1.9	·	-7.3	0.1

Screening results deposited in PubChem BioAssay by The Scripps Research Institute Molecular Screening Center.
